Measured values as given in PubChem BioAssay (Tox21).
Records with an inconclusive call do not appear. Values without a mark were called inactive. The source made the active and inactive calls. Calls follow the shape of the dose curve; as a rule, active = well fitted inhibition curve with a large enough effect in the repeat runs; inconclusive = weak or mixed curves; inactive = no such curve, though single readings can be large or run the other way.

molecular target: Cytochrome P450 3A4 (Homo sapiens) (UniProt P08684); assay: Cytochrome P450 Family 3 Subfamily A Member 4 (CYP3A4) small molecule antagonists: luciferase reporter qHTS assay (AID 1671201); details: P450-Glo CYP3A4 enzyme, luciferin luminescence, 1 h; series mostly up to 115 µM; activity change, negative = inhibition: at the top concentration; also: nearly all actives have a fitted effect of over 50% in size
Method in brief: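 Relative luminescence units after 20 min with luciferin detection reagent served as read-out. Beforehand, CYP3A4 turned over a proluciferin substrate for 1 h at room temperature with NADPH regeneration, following 10 min compound preincubation.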
% is scaled to controls: 0 for no effect and ±100 for the full control effect; potency is read from the fitted curve at half-maximal effect.

Sequence of Cytochrome P450 3A4 (Homo sapiens) (P08684 whole entry, looked up): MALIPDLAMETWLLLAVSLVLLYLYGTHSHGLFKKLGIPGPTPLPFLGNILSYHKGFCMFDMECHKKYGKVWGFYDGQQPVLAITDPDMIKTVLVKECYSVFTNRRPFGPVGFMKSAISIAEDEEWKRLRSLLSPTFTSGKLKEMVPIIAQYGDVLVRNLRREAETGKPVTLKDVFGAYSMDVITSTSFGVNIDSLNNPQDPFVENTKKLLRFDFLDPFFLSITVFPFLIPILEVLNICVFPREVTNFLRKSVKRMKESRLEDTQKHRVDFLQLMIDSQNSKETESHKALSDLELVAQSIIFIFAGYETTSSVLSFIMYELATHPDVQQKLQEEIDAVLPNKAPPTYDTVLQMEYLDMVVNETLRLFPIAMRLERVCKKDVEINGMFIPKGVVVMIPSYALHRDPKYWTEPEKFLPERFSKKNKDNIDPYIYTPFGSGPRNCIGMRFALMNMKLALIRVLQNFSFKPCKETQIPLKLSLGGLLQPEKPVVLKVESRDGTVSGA

Row | SMILES | activity change, negative = inhibition [%] | Potency
1 | Nc1c(Br)cc([N+](=O)[O-])cc1Br | 5.73 | 
2 | O=C1OC(=O)c2cc(-c3ccc4c(c3)C(=O)OC4=O)ccc21 | 46.7 | 
3 | C=Cc1ccc(O)c(OC)c1 |  | 20 µM (active)
4 | CCCCCc1ccc(O)cc1 | -15.4 | 
5 | CCSCC | 25.7 | 
6 | Cc1c(Cl)c(=O)oc2cc(O)ccc12 | -4.24 | 
7 | CCCCCCCCOC(=O)c1cc(O)c(O)c(O)c1 |  | 35.6 µM (active)
8 | Nc1ccc(Cl)c([N+](=O)[O-])c1 | -3 | 
9 | Cc1ccc(Cl)c(N)c1Cl | -0.511 | 
10 | Nc1cccnc1N | -11.9 | 
11 | CC/C=C\C/C=C\C/C=C\CCCCCCCC(=O)OC |  | 20 µM (active)
12 | C=CCc1cc(S(=O)(=O)c2ccc(O)c(CC=C)c2)ccc1O |  | 28.3 µM (active)
13 | CC(C)=NNC(N)=S | -14.7 | 
14 | CN1CCN(c2ccccc2/C=C2\SCCN(c3ccc(Cl)c(Cl)c3)C2=O)CC1 |  | 3.99 µM (active)
15 | c1ccc(C[P+](c2ccccc2)(c2ccccc2)c2ccccc2)cc1 | 232 | 
16 | CCN(CC)c1ccc(C=O)cc1 | 7.28 | 
17 | COc1cccc(-c2ccc(/C=C\CN3CCCCCC3)cc2Cl)c1 | -24.1 | 
